In PubChem BioAssay (EPA / NIEHS):
Inconclusive results are not listed. Activity calls are given as the source filed them. The calls were made as follows, unless noted: active = hit-call score of the fitted dose curve at least 0.9, where 1 is the maximum; inactive = score below 0.9.

Columns and labels:
[1] = CCTE_Mundy_HCI_Cortical_Synap_Neur_Matur_BPCount: CCTE's Synaptogenesis and Neurite Maturation Assay in rat cortical cells for Branch Point Count, Mundy Lab (AID 2284211)
Procedure, shortened: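 HCI read-out of branch points from MAP2/synaptophysin/Hoechst immunofluorescence; rat cortical cultures, AraC DIV 5, dosing DIV 7, fixed DIV 12; fit in positive direction vs DMSO baseline.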

[2] = CCTE_Mundy_HCI_Cortical_NOG_NeuriteCount: CCTE's Neurite Outgrowth Assay in rat cortical cells for Neurite Count, Mundy Lab (AID 2284212);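 also: cells fixed about two days after chemical exposure began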
Procedure, shortened: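 Rat cortical primary cells; compound added 2 h post-plating, 1/10 dilution of working solution. Anti-betaIII-tubulin/AF488 ICC; ArrayScan neurite count vs DMSO.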

[3] = CCTE_Mundy_HCI_Cortical_NOG_NeuriteLength: CCTE's Neurite Outgrowth Assay in rat cortical cells for Neurite Length, Mundy Lab (AID 2284213)
Procedure, shortened: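 First, rat primary cortical cells were plated and, 2 h later, given test chemical as a 1/10 dilution. Finally, βIII-tubulin immunostaining enabled automated imaging of neurite length.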

[4] = CCTE_Mundy_HCI_Cortical_Synap_Neur_Matur_NeuriteLength: CCTE's Synaptogenesis and Neurite Maturation Assay in rat cortical cells for Neurite Length, Mundy Lab (AID 2284214)
Procedure, shortened: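 Neurite length quantified by automated high-content imaging of MAP2, synaptophysin and Hoechst staining. Rat cortical cells received chemical from DIV 7 to DIV 12 […], glial growth arrested by AraC at DIV 5; DMSO baseline.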

[5] = CCTE_Mundy_HCI_Cortical_Synap_Neur_Matur_NeuriteSpotCountPerNeuron: CCTE's Synaptogenesis and Neurite Maturation Assay in rat cortical cells for Neurite Spot Count per Neuron Count, Mundy Lab (AID 2284215)
Procedure, shortened: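 Rat cortical primary cultures; AraC DIV 5 to arrest glia; dosing + media change DIV 7; fixed DIV 12. Anti-MAP2/anti-synaptophysin, Hoechst nuclei; HCI puncta count per neuron, positive fitting direction vs DMSO.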

[6] = CCTE_Mundy_HCI_Cortical_Synap_Neur_Matur_SynapseCount: CCTE's Synaptogenesis and Neurite Maturation Assay in rat cortical cells for Synapse Count, Mundy Lab (AID 2284218)
Procedure, shortened: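 High-content imaging of synaptophysin puncta per MAP2-positive neuron (Hoechst nuclei) in rat cortical cells exposed DIV 7–12 after glial arrest with AraC at DIV 5; decrease relative to DMSO scored.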

[7] = CCTE_Mundy_HCI_Cortical_Synap_Neur_Matur_NeuriteCount: CCTE's Synaptogenesis and Neurite Maturation Assay in rat cortical cells for Neurite Count, Mundy Lab (AID 2284222);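 also: exposure from day 7 to day 12 in vitro with readout at day 12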
Procedure, shortened: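 Rat primary cortical cells; AraC added at DIV 5, chemicals dosed with media change at DIV 7 through DIV 12. MAP2/synaptophysin/Hoechst immunostaining, high-content imaging of neurite number; fitted relative to DMSO.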

[8] = CCTE_Mundy_HCI_Cortical_Synap_Neur_Matur_CellBodySpotCount: CCTE's Synaptogenesis and Neurite Maturation Assay in rat cortical cells for Cell Body Spot Count, Mundy Lab (AID 2284223)
Procedure, shortened: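 Rat cortical neurons; AraC @ DIV 5; dose + media change DIV 7; fix DIV 12; anti-MAP2/anti-synaptophysin IF, Hoechst; HCI count of soma synaptophysin puncta/neuron; DMSO = negative control.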

[9] = CCTE_Mundy_HCI_hNP1_Pro_ResponderAvgInten: CCTE's Proliferation Assay in human neuroprogenitor cells, Mundy Lab (AID 2284224; active = hit-call score of the fitted dose curve at least 0.9, where 1 is the maximum;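 also: human neural progenitor cells hNP1 derived from WA09 embryonic stem cells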)
Procedure, shortened: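 Proliferation read as average intensity of BrdU-positive cells, imaged at 26.25 h post-dosing: chemical exposure started after 40–44 h culture, BrdU during final 4 h, paraformaldehyde fixation. Positive-direction fit relative to DMSO.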

[10] = CCTE_Mundy_HCI_Cortical_NOG_BPCount: CCTE's Neurite Outgrowth Assay in rat cortical cells for Branch Point Count, Mundy Lab (AID 2284237)
Procedure, shortened: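 Measured 50.33 h after dosing, this morphology endpoint uses rat primary cortical cultures labelled for betaIII-tubulin. Branch points are quantified by high-content imaging, with DMSO as negative control and baseline.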

[11] = CCTE_Mundy_HCI_hNP1_Casp3_7: CCTE's Caspase-Glo 3/7 Assay in human neuroprogenitor cells for Apoptosis, Mundy Lab (AID 2284240)
Procedure, shortened: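 Luminescent caspase-3/7 readout, 26.5 h post-dose, in human neural progenitor cells from WA09 embryonic stem cells. Cells grew 40–44 h at 37 °C, 5% CO2 before chemical addition. Activity analysed as signal increase over DMSO baseline.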

[12] = CCTE_Mundy_HCI_Cortical_Synap_Neur_Matur_NeuronCount: CCTE's Synaptogenesis and Neurite Maturation Assay in rat cortical cells for Neuron Count, Mundy Lab (AID 2284242; active = hit-call score of the fitted dose curve at least 0.9, where 1 is the maximum)
Procedure, shortened: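 Neuron counts come from automated high-content imaging of Hoechst nuclei and MAP2/synaptophysin immunostaining at DIV 12, with loss of signal judged against DMSO. Cultures of rat cortical cells had glial growth arrested by AraC at DIV 5; chemical exposure began DIV 7.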

[13] = CCTE_Mundy_HCI_iCellGluta_NOG_NeuronCount: CCTE's Neurite Outgrowth Assay in iCellGluta cells for Neuron Count, Mundy Lab (AID 2284340; active = hit-call score of the fitted dose curve at least 0.9, where 1 is the maximum;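 also: cells fixed about 48 h after compound addition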)
Procedure, shortened: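 Neuron count read by automated high-content imaging of Hoechst 33342 and betaIII-tubulin/Alexa Fluor-488 labelling in human iPSC glutamatergic neurons. Activity fitted relative to DMSO.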

[14] = target: AR (gene 367) (UniProt P10275); test: ACEA_AR_agonist_80hr: ACEA Biosciences xCELLigence Real-Time Cell Analysis on Androgen Receptor Agonism for Proliferation (AID 2283783; active = hit-call score of the fitted dose curve at least 0.9, where 1 is the maximum;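 also: hits increase impedance growth signal above DMSO baseline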)
Procedure, shortened: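 Impedance (RT-CES) growth signal at 80 h post-dose; 22Rv1 cells, 8-pt 1:4 series, top 100 uM final, DMSO ≤0.5%; duplicate plates; gain-of-signal fit relative to DMSO baseline.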

[15] = system: chicken Androgen Receptor (AR), gene 422165; test: ATG_chAR_XSP1: Attagene TRANS-FACTORIAL Multi-Species (XSP1) HepG2 Assay for chicken Androgen Receptor (AR) (AID 2283768; active = hit-call score of the fitted dose curve at least 0.9, where 1 is the maximum)
Procedure, shortened: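 Reporter mRNA read by RT-PCR with fluorescent labelling and capillary electrophoresis 24 h after chemical dosing of transiently transfected HepG2 cells. Chicken AR-Gal4 chimera, partially stimulated with 3 nM 6-alpha-fluorotestosterone; activity fitted upward relative to DMSO.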

[16] = system: turtle Androgen Receptor (AR), gene 101947425; test: ATG_trAR_XSP1: Attagene TRANS-FACTORIAL Multi-Species (XSP1) HepG2 Assay for turtle Androgen Receptor (AR) (AID 2283786; active = hit-call score of the fitted dose curve at least 0.9, where 1 is the maximum)
Procedure, shortened: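 Partial androgen stimulation is provided by 3 nM 6-alpha-fluorotestosterone in a multi-species trans-factorial panel expressing a turtle AR–GAL4 fusion in HepG2. After 24 h, reporter mRNA is measured by RT-PCR and capillary electrophoresis and fitted upward against DMSO.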

[17] = target: Estrogen receptor beta (Homo sapiens) (UniProt Q92731); test: ATG_hERb_XSP1: Attagene TRANS-FACTORIAL Multi-Species (XSP1) HepG2 Assay for human Estrogen Receptor (ESR2) (AID 2283788; active = hit-call score of the fitted dose curve at least 0.9, where 1 is the maximum)
Procedure, shortened: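 Transient MRTU transfection of HepG2; ERβ–GAL4 TRANS format; 24 h dosing; 3 nM 6α-fluorotestosterone co-added; RNA → RT-PCR → 6-FAM primer extension → CE; activity vs DMSO.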

[18] = target: Thyroid hormone receptor alpha (Rattus norvegicus) + Thyroid hormone receptor beta (Rattus norvegicus) (UniProt P18113+P63059); test: TOX21_TR_LUC_GH3_Agonist_Followup: Tox21 GH3 Thyroid Hormone Receptor Agonism Luciferase Follow-Up Assay (AID 2283939; active = hit-call score of the fitted dose curve at least 0.9, where 1 is the maximum)
Procedure, shortened: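 Agonist-mode confirmatory run: 15 concentrations (5 nM to 92 uM final) on GH3 rat pituitary cells, 24 h at 37C/5% CO2, T3 as positive control. Luminescence read with ONE-Glo after 30 min.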

[19] = target: THRA (gene 7067) (UniProt P10827); test: TOX21_TRA_COA_Agonist_Followup_ratio: Tox21 Thyroid Hormone Receptor alpha Agonism through Coactivator Recruitment Follow-Up Assay, Ratio (AID 2283948)
Procedure, shortened: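 Follow-up specificity assay in which TRα ligand-binding domain, expressed as a GST fusion, recruits a fluorescein-labelled SRC-2 peptide. Energy transfer from a terbium anti-GST antibody gives the acceptor/donor ratio, fitted upward relative to DMSO.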

[20] = target: THRB (gene 7068) (UniProt P10828); test: TOX21_TRB_BLA_Agonist_Followup_ratio: Tox21 Thyroid Hormone Receptor beta Agonism Beta-lactamase (BLA) Follow-Up Assay, Ratio (AID 2283954; active = hit-call score of the fitted dose curve at least 0.9, where 1 is the maximum)
Procedure, shortened: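 Agonist mode: compounds (11-point, triplicate) incubated 18 h with HEK293T cells carrying GAL4-DBD/human TRβ-LBD and UAS-β-lactamase. Blue/green (460/530 nm) FRET ratio read after 2 h CCF4-AM loading; CellTiter-Glo viability run in the same plates.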

Chain of THRB (gene 7068) (P10828 whole entry, looked up, the tested form may be a part): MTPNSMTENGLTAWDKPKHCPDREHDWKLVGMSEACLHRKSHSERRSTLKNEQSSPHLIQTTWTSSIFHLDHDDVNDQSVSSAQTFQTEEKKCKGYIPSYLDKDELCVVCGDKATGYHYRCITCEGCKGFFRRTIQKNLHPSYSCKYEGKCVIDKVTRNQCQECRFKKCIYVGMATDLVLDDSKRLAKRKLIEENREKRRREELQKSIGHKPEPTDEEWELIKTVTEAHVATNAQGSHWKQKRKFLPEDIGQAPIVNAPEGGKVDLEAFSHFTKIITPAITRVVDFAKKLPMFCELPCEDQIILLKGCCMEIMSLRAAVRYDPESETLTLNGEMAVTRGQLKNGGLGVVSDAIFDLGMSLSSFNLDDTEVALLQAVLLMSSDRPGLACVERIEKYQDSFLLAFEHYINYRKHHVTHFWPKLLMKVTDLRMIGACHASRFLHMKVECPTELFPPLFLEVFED
Chain of Estrogen receptor beta (Homo sapiens) (Q92731 whole entry, looked up, the tested form may be a part): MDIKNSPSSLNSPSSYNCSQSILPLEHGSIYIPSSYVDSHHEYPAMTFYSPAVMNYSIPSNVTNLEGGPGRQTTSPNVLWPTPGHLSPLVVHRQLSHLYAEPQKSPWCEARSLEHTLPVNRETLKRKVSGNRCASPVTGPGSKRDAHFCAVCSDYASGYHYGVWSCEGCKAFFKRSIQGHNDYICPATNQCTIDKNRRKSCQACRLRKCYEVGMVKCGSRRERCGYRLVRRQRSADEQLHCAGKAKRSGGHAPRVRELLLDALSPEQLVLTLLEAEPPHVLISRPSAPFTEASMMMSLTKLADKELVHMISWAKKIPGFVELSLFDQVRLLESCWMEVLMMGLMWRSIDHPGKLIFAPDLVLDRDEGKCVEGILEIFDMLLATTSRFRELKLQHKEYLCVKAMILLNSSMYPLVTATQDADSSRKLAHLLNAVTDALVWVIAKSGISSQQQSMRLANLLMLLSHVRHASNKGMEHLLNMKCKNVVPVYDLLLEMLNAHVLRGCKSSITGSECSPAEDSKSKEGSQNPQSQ
Chain of Thyroid hormone receptor alpha (Rattus norvegicus) + Thyroid hormone receptor beta (Rattus norvegicus) (P63059 whole entry, looked up): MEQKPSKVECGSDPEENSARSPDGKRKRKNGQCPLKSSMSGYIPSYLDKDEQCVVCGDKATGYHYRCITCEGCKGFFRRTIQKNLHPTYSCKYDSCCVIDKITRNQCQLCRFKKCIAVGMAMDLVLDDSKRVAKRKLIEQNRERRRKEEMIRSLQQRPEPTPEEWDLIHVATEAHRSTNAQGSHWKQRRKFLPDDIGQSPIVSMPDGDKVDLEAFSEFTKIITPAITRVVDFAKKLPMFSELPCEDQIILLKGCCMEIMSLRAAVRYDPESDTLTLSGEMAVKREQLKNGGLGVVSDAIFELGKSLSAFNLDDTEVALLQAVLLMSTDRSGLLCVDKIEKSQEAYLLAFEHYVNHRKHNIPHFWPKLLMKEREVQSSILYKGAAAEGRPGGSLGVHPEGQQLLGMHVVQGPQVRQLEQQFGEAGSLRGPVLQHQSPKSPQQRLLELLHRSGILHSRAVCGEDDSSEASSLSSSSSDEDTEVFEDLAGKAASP
Chain of Thyroid hormone receptor alpha (Rattus norvegicus) + Thyroid hormone receptor beta (Rattus norvegicus) (P18113 whole entry, looked up): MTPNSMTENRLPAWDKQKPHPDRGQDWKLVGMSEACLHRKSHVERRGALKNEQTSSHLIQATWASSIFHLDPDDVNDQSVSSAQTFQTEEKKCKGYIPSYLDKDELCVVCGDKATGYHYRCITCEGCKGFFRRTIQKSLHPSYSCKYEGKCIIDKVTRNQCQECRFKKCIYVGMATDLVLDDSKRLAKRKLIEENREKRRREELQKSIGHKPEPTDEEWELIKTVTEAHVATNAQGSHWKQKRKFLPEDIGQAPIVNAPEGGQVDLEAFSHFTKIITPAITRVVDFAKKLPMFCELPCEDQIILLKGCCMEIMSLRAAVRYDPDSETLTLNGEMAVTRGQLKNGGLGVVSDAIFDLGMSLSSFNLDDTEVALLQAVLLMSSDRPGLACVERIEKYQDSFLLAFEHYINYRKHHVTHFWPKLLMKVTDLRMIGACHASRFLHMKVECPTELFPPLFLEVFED
Chain of AR (gene 367) (P10275 whole entry, looked up): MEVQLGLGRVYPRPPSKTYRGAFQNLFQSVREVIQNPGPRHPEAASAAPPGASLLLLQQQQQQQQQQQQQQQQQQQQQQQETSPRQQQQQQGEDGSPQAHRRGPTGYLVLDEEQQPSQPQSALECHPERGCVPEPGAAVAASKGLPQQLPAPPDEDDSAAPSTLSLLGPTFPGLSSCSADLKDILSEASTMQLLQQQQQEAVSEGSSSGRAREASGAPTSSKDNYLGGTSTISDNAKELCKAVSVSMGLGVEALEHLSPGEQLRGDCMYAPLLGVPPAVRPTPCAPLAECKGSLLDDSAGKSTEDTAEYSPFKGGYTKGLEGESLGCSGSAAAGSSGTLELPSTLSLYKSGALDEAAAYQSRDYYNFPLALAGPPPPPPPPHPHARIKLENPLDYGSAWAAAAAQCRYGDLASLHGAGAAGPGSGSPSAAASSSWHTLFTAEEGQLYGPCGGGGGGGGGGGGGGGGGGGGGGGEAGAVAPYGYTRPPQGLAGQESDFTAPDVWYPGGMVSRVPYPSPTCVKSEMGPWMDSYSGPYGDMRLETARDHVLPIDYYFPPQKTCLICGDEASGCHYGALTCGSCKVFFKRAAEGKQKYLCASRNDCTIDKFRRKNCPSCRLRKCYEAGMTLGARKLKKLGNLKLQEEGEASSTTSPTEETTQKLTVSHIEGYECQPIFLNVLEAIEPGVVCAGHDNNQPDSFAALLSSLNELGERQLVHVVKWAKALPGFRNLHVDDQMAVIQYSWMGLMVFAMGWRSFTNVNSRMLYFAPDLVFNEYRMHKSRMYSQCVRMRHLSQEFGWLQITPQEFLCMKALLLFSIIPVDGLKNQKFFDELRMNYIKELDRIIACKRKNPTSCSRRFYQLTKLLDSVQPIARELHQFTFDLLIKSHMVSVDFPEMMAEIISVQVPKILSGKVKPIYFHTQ
Chain of THRA (gene 7067) (P10827 whole entry, looked up, the tested form may be a part): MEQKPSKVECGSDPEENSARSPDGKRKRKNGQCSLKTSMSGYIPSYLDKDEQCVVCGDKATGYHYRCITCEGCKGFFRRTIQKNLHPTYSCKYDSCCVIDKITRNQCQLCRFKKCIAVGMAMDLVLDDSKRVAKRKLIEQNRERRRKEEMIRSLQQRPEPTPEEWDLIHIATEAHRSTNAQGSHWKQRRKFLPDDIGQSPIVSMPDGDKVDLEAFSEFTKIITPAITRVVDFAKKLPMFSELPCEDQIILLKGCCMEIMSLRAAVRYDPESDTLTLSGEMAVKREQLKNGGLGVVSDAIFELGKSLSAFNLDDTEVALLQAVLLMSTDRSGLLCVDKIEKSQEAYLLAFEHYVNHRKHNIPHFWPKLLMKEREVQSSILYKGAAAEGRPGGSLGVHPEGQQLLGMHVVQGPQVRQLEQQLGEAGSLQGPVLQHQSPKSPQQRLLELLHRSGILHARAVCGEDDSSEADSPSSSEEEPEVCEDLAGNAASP

Question: With `CNC(=N[N+](=O)[O-])NCC1CCOC1` (stereo not given) as the compound, how does the outcome [1] read?
Answer: inactive

Question: And the outcome [2]?
Answer: inactive

Question: And the outcome [3]?
Answer: inactive

Question: What about the AC50 [4] of the same compound?
Answer: 15.7 nM (active)

Question: And the AC50 [5]?
Answer: 9.88 nM (active)

Question: And the AC50 [6]?
Answer: 8.85 nM (active)

Question: What about the outcome [7] of the same compound?
Answer: inactive

Question: And the outcome [8]?
Answer: inactive

Question: What about the outcome [9] of the same compound?
Answer: inactive

Question: What about the outcome [10] of the same compound?
Answer: inactive

Question: And the outcome [11]?
Answer: inactive

Question: What about the outcome [12] of the same compound?
Answer: inactive

Question: And the outcome [13]?
Answer: inactive

Question: With `c1ccc2c(c1)CCCC2` as the compound, how does the outcome [14] read?
Answer: inactive

Question: Which results are given for `CC(C)CCCCCCCOC(=O)c1ccccc1C(=O)OCCCCCCCC(C)C`?
Answer: outcome [15]: inactive; outcome [16]: inactive; outcome [17]: inactive; outcome [18]: inactive; outcome [19]: inactive; outcome [20]: inactive
